Data on eight molecules can be found in PubChem BioAssay (NCI).

Compounds without any hit were thinned out: in the full panel of roughly 83,000, 20% have a hit.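 A percent growth of 40 corresponds to 60% growth inhibition; 0 means no net growth; -100 means all cells died. Active threshold: below 10.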 Values without a mark were called inactive. Calls of active or inactive are those of the source.

Test systems include SR leukemia; RPMI-8226 leukemia; OVCAR-8 ovarian; OVCAR-5 ovarian; OVCAR-4 ovarian; SK-OV-3 ovarian; IGROV1 ovarian; OVCAR-3 ovarian; HS 578T breast; NCI/ADR-RES ovarian; T-47D breast; BT-549 breast; MDA-MB-435 melanoma; SW-620 colon; MCF7 breast; HCT-116 colon; HCC-2998 colon; KM12 colon.
Assay in all cases: NCI-60 one-dose screen, 48 h (100 = growth as untreated, 0 = no growth, -100 = all killed)
What all share (conditions): 10 µM unless noted

For `COc1ccc(-c2ccccc2)cc1-c1c(Nc2cc(Cl)cc(Cl)c2O)c(=O)c1=O`, the growth is 23.2% in the assay on SR leukemia; 25.4% with RPMI-8226 leukemia; 12.3% with OVCAR-8 ovarian; 28.7% with OVCAR-5 ovarian; 16.8% in the assay with OVCAR-4 ovarian; -10.8% (active) with SK-OV-3 ovarian. Further, the growth in the assay with IGROV1 ovarian was 31%; in the assay on OVCAR-3 ovarian, 5.32% (active); in the assay with HS 578T breast it was 3.42% (active); in the assay on NCI/ADR-RES ovarian, 1.38% (active); in the assay on T-47D breast, -8.93% (active); with BT-549 breast it was 19.7%. Moreover, the growth was -4.35% (active) with MDA-MB-435 melanoma; 17.5% with SW-620 colon; 5.24% (active) in the assay with MCF7 breast; 11.2% with HCT-116 colon; 13.8% with HCC-2998 colon; 7.85% (active) in the assay with KM12 colon.
On to `Cc1c(C(=O)OCCCCOC(=O)c2c(C)n(C)c3scc[n+]23)[n+]2ccsc2n1C`, for which the growth was 117% with SR leukemia; 96.1% with RPMI-8226 leukemia; 96.2% with OVCAR-8 ovarian; 83.5% with OVCAR-5 ovarian; 103% in the assay with OVCAR-4 ovarian; 103% with SK-OV-3 ovarian. The growth with IGROV1 ovarian is 110%; with OVCAR-3 ovarian, 95.3%; with HS 578T breast, 179%; in the assay on NCI/ADR-RES ovarian, 110%; in the assay on T-47D breast, 97.1%; with BT-549 breast, 110%. Besides, the growth in the assay with MDA-MB-435 melanoma was 109%; with SW-620 colon it was 125%; in the assay with MCF7 breast, 100%; with HCT-116 colon, 107%; in the assay on HCC-2998 colon, 115%; with KM12 colon, 118%.
As for `N#Cc1ccccc1-c1ccc(Cn2c(-c3cscn3)nc3c(Cl)cccc32)cc1`, the growth was 55.2% in the assay on SR leukemia; 48.3% with RPMI-8226 leukemia; 78.2% in the assay on OVCAR-8 ovarian; 86.8% with OVCAR-5 ovarian; 62% in the assay with OVCAR-4 ovarian; 82.6% in the assay with SK-OV-3 ovarian. Besides, the growth was 89.1% with IGROV1 ovarian; 63.3% with OVCAR-3 ovarian; 85.5% in the assay with HS 578T breast; 73.3% in the assay on NCI/ADR-RES ovarian; 56.3% in the assay with T-47D breast; 76.1% with BT-549 breast. Besides, the growth in the assay with MDA-MB-435 melanoma is 90.1%; in the assay on SW-620 colon, 87.6%; with MCF7 breast it was 64.2%; in the assay with HCT-116 colon, 51.2%; in the assay on HCC-2998 colon it was 93%; with KM12 colon, 77.1%.
For the molecule `COc1ccc(/C=C2/C(=O)N=C3N2NC(c2ccccc2)=CN3c2ccccc2)cc1`, the growth is 106% with SR leukemia; 99.9% in the assay on RPMI-8226 leukemia; 98.1% in the assay on OVCAR-8 ovarian; 107% in the assay on OVCAR-5 ovarian; 102% in the assay with OVCAR-4 ovarian; 107% in the assay on SK-OV-3 ovarian. In addition, the growth with IGROV1 ovarian was 95.9%; in the assay with OVCAR-3 ovarian it was 111%; in the assay with HS 578T breast, 95.4%; in the assay with NCI/ADR-RES ovarian, 96.9%; in the assay with T-47D breast, 106%; in the assay on BT-549 breast it was 96%. The growth was 108% in the assay on MDA-MB-435 melanoma; 101% in the assay with SW-620 colon; 99.9% with MCF7 breast; 99.8% in the assay on HCT-116 colon; 97.7% with HCC-2998 colon; 108% in the assay on KM12 colon.
For the molecule `O=C1/C(=C/c2ccc(-c3ccccc3C(F)(F)F)o2)SC(=S)N1CCc1ccc(O)cc1`, the growth was 14.2% in the assay with SR leukemia; 69.8% in the assay with RPMI-8226 leukemia; 57.6% in the assay on OVCAR-8 ovarian; 77.4% with OVCAR-5 ovarian; 44.8% with OVCAR-4 ovarian; 64% with SK-OV-3 ovarian. The growth in the assay with IGROV1 ovarian was 12.5%; in the assay with OVCAR-3 ovarian, 43.4%; in the assay with HS 578T breast, 47.7%; with NCI/ADR-RES ovarian, 43.9%; with T-47D breast it was 34.8%; in the assay with BT-549 breast it was 61.7%. In addition, the growth was -14.4% (active) in the assay with MDA-MB-435 melanoma; 32.1% with SW-620 colon; 27.7% with MCF7 breast; 33.9% with HCT-116 colon; 81.1% in the assay on HCC-2998 colon; 28.2% in the assay on KM12 colon.
Turning to `COc1ccc(/C=C/C(=O)c2cc3c(N)c(C(=O)Nc4ccccc4)sc3nc2C)cc1`, the growth in the assay with SR leukemia was 23.4%; in the assay on RPMI-8226 leukemia, -13.3% (active); in the assay on OVCAR-8 ovarian it was 3.29% (active); in the assay with OVCAR-5 ovarian it was 39.3%; in the assay with OVCAR-4 ovarian, 49.3%; in the assay on SK-OV-3 ovarian it was 33%. Also, the growth in the assay on IGROV1 ovarian was 31%; in the assay on OVCAR-3 ovarian, -16.6% (active); in the assay on HS 578T breast it was 14.6%; with NCI/ADR-RES ovarian, 2.9% (active); in the assay on T-47D breast, 46.7%; with BT-549 breast it was 2.86% (active). Further, the growth in the assay with MDA-MB-435 melanoma is -23.9% (active); in the assay with SW-620 colon it was 18%; with MCF7 breast, 7.19% (active); in the assay on HCT-116 colon, 8.12% (active); in the assay with HCC-2998 colon, 11.7%; in the assay on KM12 colon it was 6.61% (active).
For the molecule `[Cu+].[NH-][C@H]1C[N-]C(=O)[C@H]([C@H]2CCN=C(N)N2)[N-]C(=O)/C(=C\NC(N)=O)[N-]C(=O)[C@H](CNC(=O)C[C@@H](N)CCCN)[N-]C(=O)[C@H](CO)[N-]C1=O`, the growth in the assay with SR leukemia is 96.1%; in the assay with RPMI-8226 leukemia it was 103%; in the assay on OVCAR-8 ovarian, 106%; with OVCAR-5 ovarian, 113%; with OVCAR-4 ovarian, 99.9%; with SK-OV-3 ovarian it was 71.3%. Also, the growth with IGROV1 ovarian was 109%; with OVCAR-3 ovarian, 104%; in the assay on HS 578T breast, 97%; in the assay with NCI/ADR-RES ovarian, 103%; in the assay with T-47D breast it was 89.5%; in the assay with BT-549 breast, 104%. The growth is 94.3% in the assay with MDA-MB-435 melanoma; 91.7% in the assay with SW-620 colon; 101% in the assay on MCF7 breast; 97.4% in the assay with HCT-116 colon; 110% with HCC-2998 colon; 101% in the assay on KM12 colon.
In the case of `CONC1=Nc2cc(NC(N)=NCc3ccccc3)c(N(C)C3CCCCC3)cc2OC1`, the growth in the assay with SR leukemia is -12.1% (active); in the assay on RPMI-8226 leukemia, 38.5%; in the assay on OVCAR-8 ovarian it was 83.9%; in the assay on OVCAR-5 ovarian it was 65.5%; with OVCAR-4 ovarian, 73.8%; with SK-OV-3 ovarian, 83.5%. Further, the growth in the assay with IGROV1 ovarian was 59.6%; with OVCAR-3 ovarian, 77.4%; in the assay on HS 578T breast it was 71.4%; in the assay with NCI/ADR-RES ovarian it was 99.8%; with T-47D breast it was 63.7%; in the assay with BT-549 breast, 92%. In addition, the growth in the assay on MDA-MB-435 melanoma is 73%; with SW-620 colon, 75%; in the assay with MCF7 breast it was 36.1%; with HCT-116 colon, 45.8%; in the assay on HCC-2998 colon it was 22.1%; in the assay on KM12 colon it was 61.5%.
